Data taken from PubChem BioAssay.
For some of these results: Potency and affinity values are given separately. The source made the active and inactive calls. Unless noted, how the calls were made is not given here.

Experiments:
[1] = antimalarial activity against Dd2 strain (AID 2302;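 active means growth inhibition above 50% at the single 2 µM test dose, taken to imply half-maximal potency below 2 µM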;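 further: 0% = DMSO untreated growth and 100% = chloroquine plus artemisinin killed control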); conditions: P. falciparum Dd2 in RBCs, LDH growth readout, 72 h; at 2 µM; hits give high values
[2] = HepG2 cytotoxicity, primary screen, cytotoxicity control for P. falciparum antimalarial project, cell-based, ATP luminescence (AID 2303;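 active means inhibition above 50%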;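 further: 0% = DMSO wells and 100% = digitonin-killed cells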); conditions: HepG2 viability, 24-48 h, at 10 µM, hits give high values
[3] = target: L-lactate dehydrogenase (Plasmodium falciparum (isolate CDC / Honduras)) (UniProt Q27743); experiment: PfLDH activity inhibition – cell lysate, 3D7 strain, counter-screen for P. falciparum growth inhibition project (AID 2304);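 further: 0% = vehicle and 100% = reference inhibitor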; conditions: P. falciparum 3D7 crude extract, LDH APAD/NBT absorbance; at 2 µM; hits give high values
[4] = inhibition of 3D7 malaria parasite growth – strain 3D7 (AID 2306);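 further: 0% = DMSO wells and 100% = chloroquine plus artemisinin control wells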; conditions: P. falciparum 3D7 erythrocytic growth, LDH absorbance, 72 h; at 2 µM; hits give high values
[5] = target: Calcium-dependent protein kinase 1 (Plasmodium falciparum (isolate 3D7)) (UniProt P62344); experiment: PfCDPK1 kinase inhibitors, biochemical, TCAMS library (AID 1159585; cut-off not given, nearly all actives have IC50 up to about 0.98 µM;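 further: inhibitors leave more ATP so luminescence rises with inhibition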); conditions: recombinant PfCDPK1, Kinase-Glo ATP depletion luminescence
[6] = target: Plasmodium falciparum protein kinase 6 (PK6, PF3D7_1337100) (UniProt Q8IDW1); experiment: PfPK6 kinase inhibitors, biochemical, TCAMS library (AID 1159586); conditions: recombinant PfPK6, Kinase-Glo ATP depletion luminescence
[7] = target: Protein kinase 7 (PK7), Plasmodium falciparum 3D7 (PF3D7_0213400) (UniProt Q7YTF7); experiment: inhibition of Plasmodium PK7 catalytic activity – biochemical, TCAMS antimalarial set, Kinase-Glo luminescence (AID 1159587); conditions: recombinant PfPK7, Kinase-Glo ATP depletion luminescence
[8] = target: Calcium-dependent protein kinase 4 (Plasmodium falciparum (isolate 3D7)) (UniProt Q8IBS5); experiment: PfCDPK4 kinase inhibitors, biochemical, TCAMS library (AID 1159588; cut-off not given, nearly all actives have IC50 up to about 0.91 µM); conditions: recombinant PfCDPK4, Kinase-Glo ATP depletion luminescence
Sequence of Calcium-dependent protein kinase 4 (Plasmodium falciparum (isolate 3D7)) (Q8IBS5 whole entry, looked up): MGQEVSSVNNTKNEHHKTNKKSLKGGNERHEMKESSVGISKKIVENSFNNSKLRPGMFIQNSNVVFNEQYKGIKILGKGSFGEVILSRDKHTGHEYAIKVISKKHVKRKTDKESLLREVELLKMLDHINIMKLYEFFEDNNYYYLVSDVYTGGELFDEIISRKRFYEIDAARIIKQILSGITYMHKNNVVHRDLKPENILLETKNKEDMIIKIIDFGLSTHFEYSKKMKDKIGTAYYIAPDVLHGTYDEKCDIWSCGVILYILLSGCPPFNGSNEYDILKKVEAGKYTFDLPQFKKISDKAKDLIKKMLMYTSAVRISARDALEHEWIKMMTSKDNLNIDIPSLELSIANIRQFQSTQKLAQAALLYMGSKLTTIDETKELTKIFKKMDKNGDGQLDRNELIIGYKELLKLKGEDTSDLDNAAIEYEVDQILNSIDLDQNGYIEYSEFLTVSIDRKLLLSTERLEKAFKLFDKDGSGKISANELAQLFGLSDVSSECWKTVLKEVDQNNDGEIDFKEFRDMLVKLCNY

Sequence of L-lactate dehydrogenase (Plasmodium falciparum (isolate CDC / Honduras)) (Q27743 whole entry, looked up): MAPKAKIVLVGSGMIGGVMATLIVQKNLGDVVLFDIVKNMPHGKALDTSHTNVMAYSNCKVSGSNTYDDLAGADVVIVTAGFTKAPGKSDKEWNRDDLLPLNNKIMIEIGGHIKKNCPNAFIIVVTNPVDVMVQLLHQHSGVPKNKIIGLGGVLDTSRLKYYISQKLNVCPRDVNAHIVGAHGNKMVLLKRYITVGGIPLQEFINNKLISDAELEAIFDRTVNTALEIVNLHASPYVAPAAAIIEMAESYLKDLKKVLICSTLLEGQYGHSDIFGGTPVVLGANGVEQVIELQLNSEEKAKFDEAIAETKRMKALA
Sequence of Plasmodium falciparum protein kinase 6 (PK6, PF3D7_1337100) (Q8IDW1 1-305): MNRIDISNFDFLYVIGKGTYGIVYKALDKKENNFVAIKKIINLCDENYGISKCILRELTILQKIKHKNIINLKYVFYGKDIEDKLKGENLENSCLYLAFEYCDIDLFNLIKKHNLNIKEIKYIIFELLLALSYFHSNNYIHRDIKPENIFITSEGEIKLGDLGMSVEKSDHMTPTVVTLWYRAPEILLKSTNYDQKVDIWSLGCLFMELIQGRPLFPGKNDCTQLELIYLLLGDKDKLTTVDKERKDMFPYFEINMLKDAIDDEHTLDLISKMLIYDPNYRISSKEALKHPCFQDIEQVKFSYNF
Sequence of Calcium-dependent protein kinase 1 (Plasmodium falciparum (isolate 3D7)) (P62344 whole entry, looked up): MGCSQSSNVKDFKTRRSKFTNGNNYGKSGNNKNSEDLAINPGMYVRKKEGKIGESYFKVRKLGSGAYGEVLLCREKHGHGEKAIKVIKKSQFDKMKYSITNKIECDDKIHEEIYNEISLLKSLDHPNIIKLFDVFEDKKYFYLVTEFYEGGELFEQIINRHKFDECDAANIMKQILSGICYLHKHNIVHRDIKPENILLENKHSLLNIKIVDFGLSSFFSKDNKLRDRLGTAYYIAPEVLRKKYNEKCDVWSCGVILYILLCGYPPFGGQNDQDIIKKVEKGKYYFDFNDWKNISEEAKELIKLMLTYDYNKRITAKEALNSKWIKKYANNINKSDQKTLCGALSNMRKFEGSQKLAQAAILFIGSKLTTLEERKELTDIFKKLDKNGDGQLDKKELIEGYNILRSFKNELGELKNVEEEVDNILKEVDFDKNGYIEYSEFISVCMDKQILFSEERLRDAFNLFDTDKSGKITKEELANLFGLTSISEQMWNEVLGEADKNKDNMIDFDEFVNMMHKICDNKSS
Sequence of Protein kinase 7 (PK7), Plasmodium falciparum 3D7 (PF3D7_0213400) (Q7YTF7 1-343): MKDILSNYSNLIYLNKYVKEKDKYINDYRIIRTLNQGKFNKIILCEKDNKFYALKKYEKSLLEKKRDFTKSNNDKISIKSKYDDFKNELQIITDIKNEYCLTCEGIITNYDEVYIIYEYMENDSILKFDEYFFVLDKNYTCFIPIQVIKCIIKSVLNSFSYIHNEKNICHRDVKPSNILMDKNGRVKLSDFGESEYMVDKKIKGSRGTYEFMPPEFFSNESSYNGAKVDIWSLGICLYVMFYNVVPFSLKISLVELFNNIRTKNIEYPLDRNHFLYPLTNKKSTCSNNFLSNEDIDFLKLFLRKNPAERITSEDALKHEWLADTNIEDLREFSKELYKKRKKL

COc1cc2c(cc1OC)CN(c1cc(N)c3cc(OC)c(OC)cc3n1)CC2
inactive: inhibition [2] 23% | inhibition [3] -3% | outcome [5] | outcome [6] | outcome [7] | outcome [8]
active: growth inhibition [1] 99% | growth inhibition [4] 100%

COc1ccc(C2NCCc3c2[nH]c2ccccc32)cc1CN1CCN(c2ccc(F)cc2)CC1 (stereo not given)
inactive: inhibition [2] 37% | inhibition [3] -1% | outcome [5] | outcome [6] | outcome [7] | outcome [8]
active: growth inhibition [1] 56% | growth inhibition [4] 97%

O=C(Nc1cccc(CN2CCCN(Cc3ccc4c(c3)OCO4)CC2)c1)c1ccc2ccccc2c1
active: growth inhibition [4] 86%
inactive: growth inhibition [1] 14% | inhibition [2] 7% | inhibition [3] -2% | outcome [5] | outcome [6] | outcome [7] | outcome [8]

O=C(/C=C/c1ccc(C(F)(F)F)cc1)N1CCc2cc3nccc(N4CCN5CCC[C@H]5C4)c3cc21
active: growth inhibition [4] 86%
inactive: growth inhibition [1] 21% | inhibition [2] -7% | inhibition [3] -1% | outcome [5] | outcome [6] | outcome [7] | outcome [8]

Cc1cccc(C)c1CNc1cccc(-c2nc(C)c(C)[nH]2)c1
inactive: growth inhibition [1] 44% | inhibition [3] -3% | outcome [5] | outcome [6] | outcome [7] | outcome [8]
active: inhibition [2] 58% | growth inhibition [4] 99%

COc1ccc2nccc([C@@H](O)CN3CCC(NCc4cnc5snnc5c4)C(F)C3)c2c1 (stereo not given in full)
inactive: inhibition [2] 13% | inhibition [3] 2% | outcome [5] | outcome [6] | outcome [7] | outcome [8]
active: growth inhibition [1] 88% | growth inhibition [4] 83%

CCOC(=O)c1ccc(NC(=O)Nc2cccc(-c3cccc(-c4nc5ccc(F)cc5[nH]4)c3)c2)cc1
active: growth inhibition [1] 100% | inhibition [2] 85% | growth inhibition [4] 101%
inactive: inhibition [3] 6% | outcome [5] | outcome [6] | outcome [7] | outcome [8]

Fc1ccc2c(NN=CC=Cc3ccccc3)ccnc2c1
active: growth inhibition [1] 98% | growth inhibition [4] 101%
inactive: inhibition [2] -2% | inhibition [3] -3% | outcome [5] | outcome [6] | outcome [7] | outcome [8]

Oc1ccc(-c2cncc(NCc3ccc(F)c(F)c3)c2)cc1
inactive: inhibition [2] -14% | inhibition [3] -3% | outcome [5] | outcome [6] | outcome [7] | outcome [8]
active: growth inhibition [1] 80% | growth inhibition [4] 95%

COC(=O)c1cccc(OCCNC2CCN(C[C@H](O)c3ccnc4ccc(OC)cc34)CC2)c1
active: growth inhibition [1] 96% | growth inhibition [4] 100%
inactive: inhibition [2] -7% | inhibition [3] -10% | outcome [5] | outcome [6] | outcome [7] | outcome [8]

COc1ccccc1NC(=O)Nc1cccc(-c2ccc(-c3nc4c(C)cccc4[nH]3)s2)c1
inactive: growth inhibition [1] 46% | inhibition [2] 19% | inhibition [3] 3% | outcome [5] | outcome [6] | outcome [7] | outcome [8]
active: growth inhibition [4] 100%

Cc1cc(N(C)C)nc(Nc2ccc(NC(=O)c3c(F)cccc3Cl)cc2)n1
active: growth inhibition [4] 90%
inactive: growth inhibition [1] 36% | inhibition [2] 15% | inhibition [3] 4% | outcome [5] | outcome [6] | outcome [7] | outcome [8]

CCOc1ccc2nc(NC(=O)c3csnn3)sc2c1
inactive: inhibition [2] 6% | inhibition [3] 1% | outcome [5] | outcome [6] | outcome [7] | outcome [8]
active: growth inhibition [1] 98% | growth inhibition [4] 100%

CS(=O)(=O)CCNC(=O)c1ccc(-c2cc3c(Nc4ccc5c(cnn5Cc5ccccc5)c4)ncnc3cn2)o1
inactive: growth inhibition [1] 46% | inhibition [2] 6% | inhibition [3] -1% | outcome [5] | outcome [6] | outcome [7] | outcome [8]
active: growth inhibition [4] 97%

CC(C)C[C@H](NC(=O)c1ccc(OCCN2CCOCC2)cc1)C(=O)N[C@H](/C=N/N1CC(=O)NC1=O)CCc1ccccc1
inactive: inhibition [2] 10% | inhibition [3] 0% | outcome [5] | outcome [6] | outcome [7] | outcome [8]
active: growth inhibition [1] 67% | growth inhibition [4] 88%

CN(C)CCCN1C(=O)c2[nH]nc(-c3ccc(Cl)cc3O)c2C1c1ccc(Cl)cc1 (stereo not given)
inactive: growth inhibition [1] 15% | inhibition [3] 4% | outcome [5] | outcome [6] | outcome [7] | outcome [8]
active: inhibition [2] 57% | growth inhibition [4] 99%

O=C(/C=C/c1ccc(-c2nc3cc(F)c(F)cc3[nH]2)cc1)NCc1ccc(Cl)c(Cl)c1
inactive: growth inhibition [1] 24% | inhibition [2] 14% | inhibition [3] 4% | outcome [5] | outcome [6] | outcome [7] | outcome [8]
active: growth inhibition [4] 100%

Cc1ccc(-c2nc3ccc(C(=O)NC4CCN(Cc5ccccc5)CC4)cc3[nH]2)cc1
active: growth inhibition [1] 53% | growth inhibition [4] 100%
inactive: inhibition [2] 20% | inhibition [3] -4% | outcome [5] | outcome [6] | outcome [7] | outcome [8]

COc1ccc2nccc([C@@H](O)CN3CCC(NCc4cc5cccc(OCc6ccccc6)c5[nH]4)CC3)c2c1
active: growth inhibition [4] 101%
inactive: growth inhibition [1] 40% | inhibition [2] 13% | inhibition [3] 1% | outcome [5] | outcome [6] | outcome [7] | outcome [8]

O=C(NCc1ccc(F)cc1)c1ccc(N2CCN(c3ccncc3)CC2)cn1
active: growth inhibition [1] 81% | growth inhibition [4] 98%
inactive: inhibition [2] 7% | inhibition [3] -2% | outcome [5] | outcome [6] | outcome [7] | outcome [8]
